This is an account of results in PubChem BioAssay.

Molecules are shown by their SMILES. Where “and” joins values, the source holds several entries; their conditions need not be identical. Equal values may be shown once. Results filed as inconclusive are left out. Calls of active or inactive are those of the source. Unless noted, the rule behind the calls is not given here.

Test [1] is described as follows: P. berghei load reduction in hepatocytes – cell-based, HepG2, luciferase luminescence, HepG2 viability, primary screen (AID 624349; in the data active = parasite load remaining mostly below about 12%, no sharp cut-off; inactive = mostly above about 10%;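 note: 100% = mean of DMSO negative control wells on the same plate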). Particulars: P. berghei liver stage in HepG2, luciferase luminescence, concentration not given here; parasite load remaining: stronger effect = lower value; viability: measured here: HepG2 viability without parasites.
Test [2] relates to Aerobactin synthetase IucA (Klebsiella pneumoniae). Briefly: inhibition of K. pneumoniae IucA enzyme – biochemical, Tocris library, absorbance (AID 1345561).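 Note: 100% = enzyme without compound and 0% = no enzyme.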 The conditions noted are these: purified IucA enzyme assay, absorbance (OD) read-out; stronger effect = lower value;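 tested at 8 µM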.
Test [3] can be described thus: viability loss in pontine glioma line – cell-based, SU-DIPG-XIII, MIPE4.0, CellTiter-Glo, qHTS, dose response (AID 1347061; cut-off not given, nearly all actives have AC50 up to about 37 µM;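 note: cells exposed to compound for 48 hours before readout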). Particulars: CellTiter-Glo ATP luminescence. For orientation: Cellular ATP, detected with luciferase, serves as a proxy for viable cell number.
Test [4] is described as follows: viability loss in pontine glioma line – cell-based, JHH-DIPG-1, MIPE4.0, CellTiter-Glo, qHTS, dose response (AID 1347062; cut-off not given, nearly all actives have AC50 up to about 27 µM;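 for AC50: cells exposed to compound for two days before readout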). Particulars: JHH-DIPG-1 viability, CellTiter-Glo ATP luminescence.
Test [5] can be described thus: growth inhibition of DIPG cells – cell-based, MIPE5.0 library, qHTS (AID 1347068; cut-off not given, nearly all actives have IC50 up to about 30 µM;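 for IC50: cells exposed to compound for 48 hours before viability readout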). The conditions noted are these: SU-DIPG-XXV viability. Background: qHTS replaces the single test concentration by a dilution series.
Test [6] in a line: viability loss with induced miR-34 in A549 – imaging, A549 dox-inducible miR-34, nuclei and caspase counts, primary screen (AID 1347080;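 active = compounds whose cell count with miR-34 switched on is under 0.7 times the count with it off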). Particulars: A549 miR-34 inducible, Hoechst nuclei count, 48 h.
The nature of test [7]: MELAS cybrid and Rieske KO viability enhancers – cell-based, MELAS cybrids, Rieske KO mouse fibroblasts, CellTiter-Glo, primary screen (AID 1508586;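 active = mean z-score across replicates of 1.96 or higher in either the MELAS or the Rieske mutant cell line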;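 note: z relative to plate mean and SD of compound and empty wells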). Particulars: low glucose.
Test [8] is described as follows: galactose survival enhancers in mitochondrial complex I cybrids – cell-based, galactose medium, ATP luminescence, primary screen (AID 1645843;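 active = z-score of at least 1.8 in each of two replicates, scored against plate mean and spread of sample wells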;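 note: positive z means more ATP and so rescue of galactose-driven cybrid death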). Particulars: complex I mutant cybrid cells, 72 h, stronger effect = higher value.
The nature of test [9]: compounds altering HSF1 focus formation in cells – imaging, Selleck Cancer Library (AID 1347162; in the data active = plate-normalised HSF1 focus index below about 0.46). The conditions noted are these: human cells, HSF1 nuclear foci imaging, at 10 µM; SSMD: measured here: HSF1 foci SSMD mean; cell count: measured here: cell number; plate-normalised HSF1 focus index: stronger effect = lower value.
Test [10] is described as follows: compounds altering circadian rhythm period length – cell-based, LOPAC library, luminescence reporter (AID 2774).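 Note: values are relative to mean of DMSO wells on each plate.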 The conditions noted are these: circadian reporter cells, at 7 µM, actives lie on both sides.
Test [11] deals with Hepatitis C virus NS3 helicase. Briefly: blockers of NS3h binding to ssDNA – biochemical, fluorescence polarization, LOPAC1280 library, primary screen (AID 687035; in the data active = inhibition above about 37%). The conditions noted are these: Purified HCV NS3 helicase, Cy5-dT15 ssDNA binding fluorescence polarization; stronger effect = higher value; concentration not given here.
The nature of test [12]: compounds altering Cy5-DNA-NS3h complex signal – biochemical, LOPAC1280, artefact control for HCV NS3 helicase inhibitor project (AID 687037). Particulars: Cy5-DNA-NS3h complex fluorescence interference counterscreen.
Test [13] is described as follows: blockers of cellular phospholipid synthesis – cell-based, LOPAC library, screen 4, primary screen (AID 1347384). The conditions noted are these: animal cells, phospholipid biosynthesis inhibition screen; at 10 µM.
A short description of test [14]: compounds altering viability of human ES cells (AID 493140).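 Note: cells exposed to compounds for four days before counting.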 The conditions noted are these: human embryonic stem cell survival screen; stronger effect = higher value.
The nature of test [15]: chitosan synthesis blockers in C. neoformans – flow cytometry, Cibacron Brilliant Red staining (AID 1347148).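 Note: compound exposure lasted three days at 37 degrees C.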 Particulars: Cryptococcus neoformans chitosan, stronger effect = lower value; at 10 µM unless noted. (In flow cytometry, cells or beads pass a laser one at a time.)
[16] abbreviates: stronger effect = lower value, cell number ratio, induced over uninduced.
Setting [17] is: measured here: relative caspase fold change +Dox/-Dox.
Setting [18] is: measured here: total cells with miR-34 induction, stronger effect = lower value.
Setting [19] is: measured here: total cells without miR-34 induction.
The mark [20] stands for this setting: MELAS cybrid survival, CellTiter-Glo 48 h, stronger effect = higher value.
The mark [21] stands for this setting: Rieske KO mouse fibroblast survival, CellTiter-Glo 72 h.

Broadly, the viability is a read-out of living cells in per cent, often relative to untreated cells. For orientation: remaining activity means the signal under treatment as a percentage of the control signal. As a reminder, the AC50 is the concentration at which the activity in the assay is half-maximal. The term IC50 denotes the concentration needed to halve the response being measured. As usually defined, the inhibition is the drop in the measured response relative to a control, in per cent.

Regarding `O=C(c1ccc(Nc2nccc(-c3cc4ccccc4s3)n2)cc1)N1CCC(N2CCCC2)CC1`, the parasite load remaining in test [1] was 27.7% (inactive). The molecule also gave a viability in test [1] of 86.2%. In test [2], the remaining activity is 98.9% (inactive). In addition, the figures for the half-maximal activity concentration (AC50) in [3] and in test [4] were 23.5 µM (active) and 18.7 µM (active), respectively. For the same molecule, the IC50 in [5] was 9.34 µM (active). The fold change was 1.04 (inactive) and 1.02 (inactive) in [6] (setting [16]); 0.636 and 0.577 in test [6] (setting [17]). For the same molecule, the cell count is 3590 and 394 in [6] (setting [18]); 3460 and 385 in [6] (setting [19]). Moreover, the z-score is -0.0984 (inactive) in [7] (setting [20]), 0.125 in [7] (setting [21]) and -0.705 (inactive) in test [8].
Turning to `Nc1ncnc2c1ncn2[C@@H]1O[C@H](CO)C[C@H]1O`, the remaining activity in [2] was 110% (inactive). Besides, the molecule was called inactive in test [3], in test [4] and in [5]. The fold change in test [6] (setting [16]) is 0.951 (inactive); in [6] (setting [17]), 1.64. The figures for the cell count in test [6] (setting [18]) and in test [6] (setting [19]) were 9150 and 9630, respectively. For the same molecule, in test [8], the z-score is -0.55 (inactive).
Regarding `Oc1ccc(Nc2nc(-c3ccc(Cl)cc3)cs2)cc1`, the parasite load remaining in [1] was 34.6% (inactive). Also, in [1], the viability came to 65.5%. Also, in test [2], the remaining activity was 89% (inactive). In addition, the fold change in test [6] (setting [16]) was 0.947 (inactive) and 0.904 (inactive) and 0.869 (inactive); in [6] (setting [17]), 0.378 and 0.549 and 1.23. In addition, the cell count in [6] (setting [18]) is 4850 and 4920 and 2840; in test [6] (setting [19]), 5120 and 5440 and 3260; in [9], 6680. This molecule also had an SSMD in [9] of 1.25. For the same molecule, the plate-normalised HSF1 focus index in test [9] is 1.08 (inactive). The z-score is -0.306 in test [7] (setting [20]), 2.78 in [7] (setting [21]) and -0.695 (inactive) in test [8].
In the case of `NC(=O)c1ccc(-c2nc(-c3ccc4c(c3)OCCO4)c(-c3ccccn3)[nH]2)cc1`, the parasite load remaining in [1] was 23.5% (inactive). In test [1], the viability was determined as 94.8%. The remaining activity in [2] was 105% (inactive). The outcome in test [4] and in test [5] was inactive. The fold change was 0.947 (inactive) and 0.907 (inactive) in [6] (setting [16]); 1.17 and 1.19 in [6] (setting [17]). For the same molecule, the cell count is 6010 and 7770 in test [6] (setting [18]); 6350 and 8570 in test [6] (setting [19]); 7030 in [9]. In test [9], this molecule registered an SSMD of 3.6. In [9], the plate-normalised HSF1 focus index is 1.22 (inactive). The z-score in [8] is -0.34 (inactive).
For the molecule `CC(C)N(CCC(=O)c1ccc2ccccc2c1)Cc1ccccc1`, the period change in [10] was 0 h (inactive). For the same molecule, in [1], the parasite load remaining is 28.5% (inactive). In test [1], this molecule gave a viability of 88.8%. Further, the inhibition in test [11] is -3% (inactive). Further, in test [12], the fluorescence ratio (interference) is 0.9 (inactive). Further, the remaining activity in test [2] is 113% (inactive). In addition, the fold change is 1.13 (inactive) and 0.795 (inactive) and 0.953 (inactive) in [6] (setting [16]); 1 and 0.533 and 0.643 in test [6] (setting [17]). Moreover, the cell count is 10100 and 6810 and 7420 in test [6] (setting [18]); 8940 and 8570 and 7790 in test [6] (setting [19]). In addition, the outcome in test [13] was inactive. Moreover, the z-score is -0.331 (inactive) in [7] (setting [20]); -0.0503 in [7] (setting [21]); -1.29 (inactive) and -0.82 (inactive) in test [8].
Consider `O=C1c2ccccc2-c2n[nH]c3cccc1c23`, for which the period change in [10] is 1.23 h (active). Besides, the survival in test [14] is 97.1 (inactive). In addition, the parasite load remaining in test [1] is 34% (inactive). In test [1], this molecule gave a viability of 81%. Besides, the inhibition in test [11] is 1% (inactive). Moreover, the fluorescence ratio (interference) in test [12] was 1 (inactive). Further, in test [2], the remaining activity is 103% (inactive). The molecule was classed as inactive in [3], in test [4] and in test [13]. Also, the fold fluorescence in test [15] is 20.5 [at 227 µM] (inactive). The z-score in test [7] (setting [20]) was -0.446 (inactive); in [7] (setting [21]) it was -0.381; in [8], 0.03 (inactive) and 0.085 (inactive).
For `FC(F)(F)c1ccc(/C=C/c2nc(COc3ccc(CCCCn4ccnn4)cc3)co2)cc1`, the remaining activity in test [2] was 112% (inactive). The result in test [3] and in [4] was inactive. Besides, the fold change in test [6] (setting [16]) is 1.08 (inactive); in test [6] (setting [17]) it was 2.06. Besides, the cell count was 4070 in [6] (setting [18]) and 3770 in test [6] (setting [19]). Also, in test [8], the z-score was -0.935 (inactive).
